Source: PubChem BioAssay (Broad Institute)
Statin myotox sup = suppression of simvastatin myotoxicity; 330,000 compounds, 0.78% hits; C2C12 myotubes + simvastatin, ATP luminescence, 48 h; scaled: DMSO 0, geranylgeraniol control 100; rescue of ATP level, % at 7.49 µM;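 active means mean ATP rescue above about 67%, or every replicate alone reaching that limit, limit read from the data, passing the limit was not always enough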;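 further: myotubes were challenged with 10 µM simvastatin during compound exposure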
PGC1a acetyl inh = PGC1a acetylation modulation, inhibitor mode | U2OS PGC1a acetylation, AlphaScreen anti-acetyl-lysine; with virally co-expressed GCN5 acetyltransferase | inhibition, % at 15.6 µM | 350,000 compounds, 0.17% hits | AID 651687;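 active means every replicate shows inhibition of at least 40%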;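 further: 0% = neutral control wells and 100% = positive control wells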
DENV2 CPE rescue = DENV2-induced cell death inhibition. DENV2-infected cells, cytopathic effect rescue, plate reader. CPE inhibition, % at 9.99 µM. 350,000 compounds, 1.7% hits. AID 651640; in the data active means CPE inhibition above about 20%, passing the limit was not always enough; tested in BHK-21 cells;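 further: 0% = median of neutral control wells and 100% = median of positive control wells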
PvdQ acylase = P. aeruginosa PvdQ acylase inhibition; 340,000 compounds, 0.063% hits; purified PvdQ acylase, fluorescence plate reader; AID 488965; inhibition, % at 10 µM; in the data active means inhibition above about 30%, passing the limit was not always enough;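 further: 0% = vehicle neutral wells and 100% = reference inhibitor wells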
miR-122 sensor = blocks miR-122 activity in Huh7 sensor cells; AID 602342; Huh7 miR-122 Renilla luciferase sensor, 48 h; neutral wells = 0, positive control = 100; 340,000 compounds, 0.3% hits; activation (reporter increase), % at 12.5 µM;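 active means mean replicate activation score at least 90 and every replicate individually at or above 90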;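 further: higher luciferase means less miR-122 activity so hits act as miR-122 inhibitors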
* hit, by the source's call; [ ] = another dose, or the depositor's remark. A selection: hits, their analogues and other compounds. The true share with any hit is near 2.2%.

Screening CCOc1cccc(-c2c(C(=O)N/N=C/c3cccnc3)nnn2-c2nonc2N)c1 returned Statin myotox sup 5, PGC1a acetyl inh 4, DENV2 CPE rescue -1, PvdQ acylase 4 and miR-122 sensor 5.
Screening Cc1ccc(S(=O)(=O)N/N=C2/CC(c3ccccc3)Oc3ccccc32)cc1 (centres undefined) returned Statin myotox sup 88*, PGC1a acetyl inh 1, PvdQ acylase 2 and miR-122 sensor 6.
`CCCNC(=O)Nc1ccc2c(c1)OC[C@H](C)N(C(=O)CC)C[C@H](C)[C@H](OC)CN(C)C2=O` gave Statin myotox sup 9, PGC1a acetyl inh -7, DENV2 CPE rescue 2 and miR-122 sensor -9[16.7 µM].
`COc1ccc(S(=O)(=O)c2c(C)c(NS(=O)(=O)c3ccccc3)cc(C)c2O)cc1` gave PGC1a acetyl inh 0, DENV2 CPE rescue -5 and PvdQ acylase 2.
`COc1ccc(CN(C)C[C@@H]2Oc3ccc(NS(=O)(=O)c4ccc(Cl)cc4)cc3CC(=O)N([C@H](C)CO)C[C@H]2C)cc1` gave Statin myotox sup 95*, PGC1a acetyl inh -6, DENV2 CPE rescue 8 and miR-122 sensor 1[16.7 µM].
C[C@H]1CN([C@@H](C)CO)C(=O)CCCn2cc(nn2)CO[C@H]1CN(C)S(=O)(=O)c1ccc2c(c1)OCCCO2 was read as Statin myotox sup 5, PGC1a acetyl inh 5, DENV2 CPE rescue 31* and miR-122 sensor -7[16.7 µM].
Screening Cc1ccc(S(=O)(=O)N(CC(=O)N2CCC(C)CC2)c2ccccc2)cc1 returned Statin myotox sup 1, PGC1a acetyl inh -6, DENV2 CPE rescue 1, PvdQ acylase 37* and miR-122 sensor 34.
For COC(=O)C1=C(C)N(Cc2ccccc2C(F)(F)F)C(=NCc2ccccc2)NC1CCc1ccccc1 (centres undefined) the results were DENV2 CPE rescue 91*.
C[C@H](CO)N1C[C@H](C)[C@H](CN(C)C(=O)c2ccc(F)cc2)Oc2ncc(C#CCN(C)C)cc2C1=O was read as Statin myotox sup 16, PGC1a acetyl inh -4, DENV2 CPE rescue 35* and miR-122 sensor -3[16.7 µM].
Cc1nnc(SCC(=O)N2CCC(c3noc4ccc(F)cc34)CC2)s1 was read as Statin myotox sup 8, PGC1a acetyl inh 57*, DENV2 CPE rescue 0, PvdQ acylase -11 and miR-122 sensor -2.
For C[C@@H]1CN([C@H](C)CO)C(=O)c2cc(NS(=O)(=O)c3ccc(F)cc3)ccc2O[C@@H]1CN(C)Cc1ccc(C(=O)O)cc1 the results were PGC1a acetyl inh 4, DENV2 CPE rescue -3 and miR-122 sensor -1[16.7 µM].
FC(F)(F)c1cc(CCN2CCNC[C@H]2Cc2cccc3ccccc23)cc(C(F)(F)F)c1 was read as Statin myotox sup 3, DENV2 CPE rescue 84* and PvdQ acylase -11.
For CNC[C@H]1OCCCC[C@H](C)Oc2ccc(NC(=O)c3ccccc3)cc2C(=O)N([C@@H](C)CO)C[C@@H]1C the results were Statin myotox sup -16, PGC1a acetyl inh 16, DENV2 CPE rescue 5 and miR-122 sensor 2[16.7 µM].
Cc1ccc(-c2cnc3c(c2)C(=O)N([C@H](C)CO)C[C@H](C)[C@@H](CN(C)C(=O)CN(C)C)O3)cc1 was read as Statin myotox sup 2, PGC1a acetyl inh 5 and DENV2 CPE rescue -1.
`C[C@@H]1CN([C@@H](C)CO)C(=O)c2cc(C3=CCCCC3)cnc2O[C@@H]1CN(C)C(=O)Cc1ccccc1` gave Statin myotox sup -191, PGC1a acetyl inh 16, DENV2 CPE rescue 46* and miR-122 sensor -2[16.7 µM].
For O=[N+]([O-])c1cccnc1N1CCN(Cc2ccc3c(c2)OCO3)CC1 the results were Statin myotox sup 14, PGC1a acetyl inh -13, DENV2 CPE rescue 34*, PvdQ acylase 8 and miR-122 sensor 4.
Cc1ccc(O)c(/C=N/NC(=O)CN2CCCC2)c1 was read as Statin myotox sup 4, PGC1a acetyl inh 84*, DENV2 CPE rescue -1, PvdQ acylase -14 and miR-122 sensor 3.
C[C@H]1CN([C@@H](C)CO)C(=O)Cc2cc(NC(=O)Nc3ccc4c(c3)OCO4)ccc2O[C@H]1CN(C)Cc1ccc(C(=O)O)cc1 was read as Statin myotox sup -7, PGC1a acetyl inh 5, DENV2 CPE rescue 78* and miR-122 sensor -4[16.7 µM].
Screening CCC(=O)N(C)C[C@H]1Oc2cc(-c3ccccc3C)ccc2S(=O)(=O)N([C@@H](C)CO)C[C@H]1C returned Statin myotox sup -10, PGC1a acetyl inh 2, DENV2 CPE rescue 1 and miR-122 sensor 2[16.7 µM].
C[C@@H]1CN([C@H](C)CO)C(=O)c2cc(C3=CCCC3)cnc2O[C@H]1CN(C)S(C)(=O)=O was read as Statin myotox sup 1, PGC1a acetyl inh 1 and DENV2 CPE rescue 3.
Cc1nc(Sc2ccc(Cl)cc2)c(C#N)c(C)c1[N+](=O)[O-] was read as PGC1a acetyl inh -26, DENV2 CPE rescue 17, PvdQ acylase -10 and miR-122 sensor -4.
COc1ccccc1NS(=O)(=O)c1cc(NC(=O)/C=C/c2cccs2)ccc1N1CCOCC1 was read as Statin myotox sup 18, PGC1a acetyl inh -23, DENV2 CPE rescue 2, PvdQ acylase 2 and miR-122 sensor 258*.
C[C@@H]1CN([C@H](C)CO)C(=O)c2cccc(NS(=O)(=O)c3cccs3)c2O[C@H]1CN(C)C(=O)Nc1ccc2c(c1)OCO2 was read as Statin myotox sup 24, PGC1a acetyl inh 4, DENV2 CPE rescue -3 and miR-122 sensor 8[16.7 µM].
For Clc1cc(Br)ccc1OCCOCCN1CCCC1 the results were Statin myotox sup -1, PGC1a acetyl inh 7, DENV2 CPE rescue 25*, PvdQ acylase 1 and miR-122 sensor 6.
`O=C(Cc1cccc(NC(=O)C2CCCN(C(=O)C3CCC3)C2)c1)Nc1ccc(C(=O)N2CCOCC2)cc1` (centres undefined) gave Statin myotox sup 7, DENV2 CPE rescue 32* and PvdQ acylase -15.
Screening O=C(Nc1ccccc1F)N[C@@H]1CC[C@@H](CCNC(=O)C2CCOCC2)O[C@H]1CO returned Statin myotox sup 4, PGC1a acetyl inh -5 and DENV2 CPE rescue 9.
COc1ccc(N(C(=O)CCl)C(C(=O)NCCc2ccccc2)c2cccs2)cc1 (centres undefined) was read as Statin myotox sup -271, PGC1a acetyl inh 61*, DENV2 CPE rescue 2, PvdQ acylase -7 and miR-122 sensor -19.
CN1C(=O)c2cc(NC(=O)c3ccc4c(c3)OCO4)ccc2OC[C@@H]2O[C@@H](CC(=O)O)CC[C@H]21 was read as Statin myotox sup -1, PGC1a acetyl inh -6, DENV2 CPE rescue -2 and miR-122 sensor -8[16.7 µM].
Screening CC(C)NC(=O)Nc1ccc2c(c1)C(=O)N([C@H](C)CO)C[C@@H](C)[C@H](CN(C)Cc1ccc3c(c1)OCO3)OCCCC[C@@H](C)O2 returned PGC1a acetyl inh 1, DENV2 CPE rescue 14 and miR-122 sensor 9[16.7 µM].
`COc1ccc(C(CNC(=O)c2cccc3cccnc23)N(C)C)cc1` (centres undefined) gave Statin myotox sup 11, PGC1a acetyl inh -17, DENV2 CPE rescue 46*, PvdQ acylase -8 and miR-122 sensor -6.
Screening CCOc1ccc(CN2CCN(CCCc3ccccc3)CC2CCO)cc1 (centres undefined) returned Statin myotox sup -5, DENV2 CPE rescue 22*, PvdQ acylase 8 and miR-122 sensor 10.
